Experimental data as given in the supplement of paper PMC10849652.
The full data set covers some 8,800 targets. This sample favours those with a hit. About 0.5% of all pairs of compound and target were hits.

Key:
Test in all cases: log2 fold change, soluble protein after heating vs DMSO (PISA); higher = thermal stabilisation; K562 lysate, 10 uM; active = over 0.2 and 3.5 SD of the protein, either way, in both replicates (recomputed)
[1] = compound: C1=CC=C(C=C1)[C@H](COC2=CC3=C(C=C2)NC(=O)N3)NC(=O)C4=CC=CN(C4=O)CC5=CC(=C(C=C5)F)F
In short: (§1)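 Dounce homogenisation of K562 pellets in PBS pH 7.4 with 1 mM MgCl2 produced a crude extract, used at 1 mg/mL protein. Exposure to 10 μM compound lasted 30 min, and aliquots were then heated for 3 min across 48°C-58°C, pooled and brought to 0.5% NP-40 at 4°C. The supernatant after 21,000xg for 90 min was quantified by TMTpro 16plex LC-MS/MS with channel sums equalised. Duplicate values are given as log-two fold change in thermal stability relative to solvent controls.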

[2] = compound: CC1=C(SC2=C1C(=N[C@H](C3=NN=C(N32)C)CC(=O)N)C4=CC=C(C=C4)Cl)C
In short: as §1

[3] = compound: CC1=C2C(=CC=C1)N=C(N(C2=O)C3=CC=CC=C3C)CN4C=NC5=C(N=CN=C54)N
In short: as §1

[4] = compound: Cc1sc2c(c1C)C(c1ccc(Cl)cc1)=N[C@@H](CC(=O)OC(C)(C)C)c1nnc(C)n1-2
In short: as §1

[5] = compound: c1ccc([C@@H]2C[C@H]2NC2CCNCC2)cc1
In short: as §1

Measured: log2 fold change

PPIE (UniProt Q9UNP9)
inactive: [1] 0.033 | [2] -0.023 | [3] 0.026 | [4] -0.04 | [5] -0.144

PRKDC (UniProt P78527)
inactive: [1] -0.073 | [2] -0.123 | [3] -0.064 | [4] 0.028 | [5] -0.048

PFKFB2 (UniProt O60825)
Chain of UniProt O60825 (O60825 whole entry, looked up): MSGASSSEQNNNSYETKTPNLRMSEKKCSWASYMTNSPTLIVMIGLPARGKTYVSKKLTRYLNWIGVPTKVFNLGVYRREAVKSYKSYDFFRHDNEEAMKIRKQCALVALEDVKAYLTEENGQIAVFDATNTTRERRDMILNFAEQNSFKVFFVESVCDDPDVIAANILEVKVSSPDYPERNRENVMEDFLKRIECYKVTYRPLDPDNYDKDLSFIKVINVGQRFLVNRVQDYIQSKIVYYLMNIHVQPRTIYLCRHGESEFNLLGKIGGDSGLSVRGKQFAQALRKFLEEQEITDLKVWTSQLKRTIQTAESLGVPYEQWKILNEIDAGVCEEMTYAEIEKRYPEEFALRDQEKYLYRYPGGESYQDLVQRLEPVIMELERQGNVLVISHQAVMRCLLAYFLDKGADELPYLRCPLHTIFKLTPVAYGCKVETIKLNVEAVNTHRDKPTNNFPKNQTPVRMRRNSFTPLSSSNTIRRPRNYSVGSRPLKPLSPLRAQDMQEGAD
inactive: [1] 0.016 | [2] 0.001 | [3] 0.03 | [4] -0.001 | [5] -0.008

PDIA4 (UniProt P13667)
Chain of UniProt P13667 (P13667 whole entry, looked up): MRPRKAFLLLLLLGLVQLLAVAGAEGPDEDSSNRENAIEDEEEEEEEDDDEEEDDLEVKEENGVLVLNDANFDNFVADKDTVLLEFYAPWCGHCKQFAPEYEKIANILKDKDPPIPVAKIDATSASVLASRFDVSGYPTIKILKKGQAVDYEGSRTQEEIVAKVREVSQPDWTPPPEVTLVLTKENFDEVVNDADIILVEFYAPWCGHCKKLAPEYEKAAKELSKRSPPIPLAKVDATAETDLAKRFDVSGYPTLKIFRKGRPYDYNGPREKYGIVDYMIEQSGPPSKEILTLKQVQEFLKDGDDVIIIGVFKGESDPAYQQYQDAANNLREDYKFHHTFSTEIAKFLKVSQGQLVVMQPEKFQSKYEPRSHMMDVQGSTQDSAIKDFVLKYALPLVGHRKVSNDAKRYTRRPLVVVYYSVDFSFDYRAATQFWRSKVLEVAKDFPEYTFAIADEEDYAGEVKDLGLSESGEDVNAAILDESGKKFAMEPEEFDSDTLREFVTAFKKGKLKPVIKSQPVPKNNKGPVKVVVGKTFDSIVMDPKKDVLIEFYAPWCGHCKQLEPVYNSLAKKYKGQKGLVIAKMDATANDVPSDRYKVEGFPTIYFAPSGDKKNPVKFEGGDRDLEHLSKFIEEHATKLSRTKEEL
inactive: [1] -0.004 | [2] -0.006 | [3] -0.009 | [4] 0.002 | [5] 0.037

PGPEP1 (UniProt Q9NXJ5)
inactive: [1] 0.027 | [2] -0.071 | [3] -0.013 | [4] -0.025 | [5] 0.012

PUM1 isoform 3 (UniProt Q14671)
inactive: [1] -0.057 | [2] 0.048 | [3] 0.024 | [4] -0.003 | [5] 0.054

PES1 (UniProt O00541)
inactive: [1] 0.027 | [2] 0.016 | [3] 0.019 | [4] 0.016 | [5] 0.02

POMP (UniProt Q9Y244)
Chain of UniProt Q9Y244 (Q9Y244 whole entry, looked up): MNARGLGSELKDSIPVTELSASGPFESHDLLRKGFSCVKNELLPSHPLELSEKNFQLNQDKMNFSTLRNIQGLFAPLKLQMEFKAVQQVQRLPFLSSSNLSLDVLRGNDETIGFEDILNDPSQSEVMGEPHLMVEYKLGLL
inactive: [1] 0.077 | [2] -0.053 | [3] 0.045 | [4] -0.036 | [5] 0.061

PTPN1 (UniProt P18031)
Chain of UniProt P18031 (P18031 whole entry, looked up): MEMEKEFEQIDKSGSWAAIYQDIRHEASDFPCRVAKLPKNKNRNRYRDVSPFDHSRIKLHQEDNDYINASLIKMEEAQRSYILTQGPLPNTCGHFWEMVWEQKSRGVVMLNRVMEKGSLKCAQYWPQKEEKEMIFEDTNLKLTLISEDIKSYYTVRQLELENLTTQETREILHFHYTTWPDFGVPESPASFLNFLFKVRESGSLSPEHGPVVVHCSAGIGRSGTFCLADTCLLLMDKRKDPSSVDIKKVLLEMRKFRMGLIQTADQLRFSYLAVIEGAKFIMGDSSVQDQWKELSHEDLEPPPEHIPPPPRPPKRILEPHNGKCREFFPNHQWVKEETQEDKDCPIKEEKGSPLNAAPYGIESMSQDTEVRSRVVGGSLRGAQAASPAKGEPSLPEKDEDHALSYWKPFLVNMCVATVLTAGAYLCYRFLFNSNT
inactive: [1] -0.006 | [2] 0.008 | [3] 0.01 | [4] -0.026 | [5] 0.005

PRMT5 (UniProt O14744)
Chain of UniProt O14744 (O14744 whole entry, looked up): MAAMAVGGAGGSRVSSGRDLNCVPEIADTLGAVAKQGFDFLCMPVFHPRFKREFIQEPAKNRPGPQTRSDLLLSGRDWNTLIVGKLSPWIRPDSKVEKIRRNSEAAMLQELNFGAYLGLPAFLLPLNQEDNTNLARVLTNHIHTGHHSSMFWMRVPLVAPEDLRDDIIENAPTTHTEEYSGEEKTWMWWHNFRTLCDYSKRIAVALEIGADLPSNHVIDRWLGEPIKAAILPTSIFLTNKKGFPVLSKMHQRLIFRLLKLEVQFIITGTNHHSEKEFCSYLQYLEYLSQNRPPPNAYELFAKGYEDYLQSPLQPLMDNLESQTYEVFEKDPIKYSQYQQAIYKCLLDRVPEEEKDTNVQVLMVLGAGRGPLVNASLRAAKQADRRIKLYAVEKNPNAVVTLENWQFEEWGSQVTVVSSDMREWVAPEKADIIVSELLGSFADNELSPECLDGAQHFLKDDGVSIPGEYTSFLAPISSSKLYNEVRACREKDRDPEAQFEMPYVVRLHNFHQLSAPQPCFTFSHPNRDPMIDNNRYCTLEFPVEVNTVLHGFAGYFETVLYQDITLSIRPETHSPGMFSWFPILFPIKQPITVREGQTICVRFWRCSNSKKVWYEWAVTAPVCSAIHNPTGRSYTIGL
inactive: [1] -0.01 | [2] 0.031 | [3] 0.006 | [4] -0.013 | [5] 0.002

PYCR2 (UniProt Q96C36)
Chain of UniProt Q96C36 (Q96C36 whole entry, looked up): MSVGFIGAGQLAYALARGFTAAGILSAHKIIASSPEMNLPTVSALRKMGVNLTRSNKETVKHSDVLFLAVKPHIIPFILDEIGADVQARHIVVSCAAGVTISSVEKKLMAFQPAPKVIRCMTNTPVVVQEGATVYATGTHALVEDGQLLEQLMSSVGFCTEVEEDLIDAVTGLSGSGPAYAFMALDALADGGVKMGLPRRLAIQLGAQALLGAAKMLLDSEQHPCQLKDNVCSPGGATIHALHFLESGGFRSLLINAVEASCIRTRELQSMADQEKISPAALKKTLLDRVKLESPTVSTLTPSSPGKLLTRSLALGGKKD
inactive: [1] 0.007 | [2] 0.036 | [3] 0.013 | [4] 0.004 | [5] -0.054

PCBP2 isoform 8 (UniProt Q15366)
inactive: [1] 0.098 | [2] 0.065 | [3] -0.038 | [4] -0.044 | [5] -0.101

PPP1R8 (UniProt Q12972)
inactive: [1] 0.006 | [2] 0.017 | [3] 0.003 | [4] 0.059 | [5] -0.142

PI4KB (UniProt Q9UBF8)
inactive: [1] 0.022 | [2] -0.006 | [3] -0.019 | [4] -0.005 | [5] 0.002

PFDN2 (UniProt Q9UHV9)
Chain of UniProt Q9UHV9 (Q9UHV9 whole entry, looked up): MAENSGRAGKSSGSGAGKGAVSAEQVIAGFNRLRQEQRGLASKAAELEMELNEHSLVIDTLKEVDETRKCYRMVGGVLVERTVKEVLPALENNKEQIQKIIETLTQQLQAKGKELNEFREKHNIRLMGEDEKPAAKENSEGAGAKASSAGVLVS
inactive: [1] 0.044 | [2] -0.055 | [3] -0.016 | [4] -0.008 | [5] 0.063

PIR (UniProt O00625)
inactive: [1] -0.013 | [2] 0.017 | [3] 0.026 | [4] 0.009 | [5] 0.06

PRKCSH (UniProt P14314)
Chain of UniProt P14314 (P14314 whole entry, looked up): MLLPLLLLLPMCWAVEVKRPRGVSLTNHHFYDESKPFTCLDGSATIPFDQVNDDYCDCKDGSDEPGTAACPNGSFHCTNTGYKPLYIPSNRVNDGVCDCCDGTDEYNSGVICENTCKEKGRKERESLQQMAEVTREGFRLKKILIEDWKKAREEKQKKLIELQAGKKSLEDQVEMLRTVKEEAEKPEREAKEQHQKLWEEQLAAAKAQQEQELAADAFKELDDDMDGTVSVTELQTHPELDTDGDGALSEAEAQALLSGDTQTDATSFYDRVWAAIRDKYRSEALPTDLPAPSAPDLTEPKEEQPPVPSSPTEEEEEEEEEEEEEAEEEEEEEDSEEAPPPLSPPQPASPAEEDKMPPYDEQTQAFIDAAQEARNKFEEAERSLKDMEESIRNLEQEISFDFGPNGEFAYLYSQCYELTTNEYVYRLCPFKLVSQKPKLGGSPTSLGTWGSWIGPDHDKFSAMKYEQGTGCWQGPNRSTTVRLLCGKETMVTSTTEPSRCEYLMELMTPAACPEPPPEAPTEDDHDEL
inactive: [1] 0 | [2] -0.002 | [3] -0.017 | [4] 0.041 | [5] 0.021

PPP2R5C isoform 5 (UniProt Q13362)
Chain of UniProt Q13362 (Q13362 whole entry, looked up): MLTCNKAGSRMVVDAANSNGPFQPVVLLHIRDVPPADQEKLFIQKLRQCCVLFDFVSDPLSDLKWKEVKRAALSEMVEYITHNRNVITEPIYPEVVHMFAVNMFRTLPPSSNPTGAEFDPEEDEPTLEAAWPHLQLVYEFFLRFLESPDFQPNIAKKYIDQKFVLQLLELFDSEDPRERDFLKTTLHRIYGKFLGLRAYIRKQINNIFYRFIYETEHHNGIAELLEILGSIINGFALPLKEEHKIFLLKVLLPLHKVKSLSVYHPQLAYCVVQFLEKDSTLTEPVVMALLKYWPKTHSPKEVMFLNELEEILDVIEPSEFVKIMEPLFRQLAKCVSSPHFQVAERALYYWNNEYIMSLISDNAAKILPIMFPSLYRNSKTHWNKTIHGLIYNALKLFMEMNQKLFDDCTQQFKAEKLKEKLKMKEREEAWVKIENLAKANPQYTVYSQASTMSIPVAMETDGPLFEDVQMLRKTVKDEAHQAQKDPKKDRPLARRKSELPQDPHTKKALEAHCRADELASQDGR
inactive: [1] -0.068 | [2] 0.011 | [3] -0.02 | [4] -0.024 | [5] 0.071

POLR2F (UniProt P61218)
inactive: [1] 0.013 | [2] -0.105 | [3] -0.163 | [4] 0.381 | [5] 0.359

PRMT8 (UniProt Q9NR22)
inactive: [1] -0.016 | [2] 0.031 | [3] 0.01 | [4] -0.041 | [5] -0.147

PICALM (UniProt Q13492)
inactive: [1] -0.014 | [2] 0.027 | [3] 0.016 | [4] 0.005 | [5] 0.007

PFAS (UniProt O15067)
inactive: [1] 0.007 | [2] 0.017 | [3] 0.02 | [4] 0.042 | [5] 0.023

PUF60 (UniProt Q9UHX1)
inactive: [1] -0.017 | [2] 0.006 | [3] 0.004 | [4] 0.028 | [5] 0.059

PIP4K2A (UniProt P48426)
inactive: [1] -0.093 | [2] -0.053 | [3] -0.041 | [4] -0.05 | [5] -0.106

PHGDH, A0A286YFE1
inactive: [1] 0.061 | [2] -0.111 | [4] -0.095

PRKD3 (UniProt O94806)
Chain of UniProt O94806 (O94806 whole entry, looked up): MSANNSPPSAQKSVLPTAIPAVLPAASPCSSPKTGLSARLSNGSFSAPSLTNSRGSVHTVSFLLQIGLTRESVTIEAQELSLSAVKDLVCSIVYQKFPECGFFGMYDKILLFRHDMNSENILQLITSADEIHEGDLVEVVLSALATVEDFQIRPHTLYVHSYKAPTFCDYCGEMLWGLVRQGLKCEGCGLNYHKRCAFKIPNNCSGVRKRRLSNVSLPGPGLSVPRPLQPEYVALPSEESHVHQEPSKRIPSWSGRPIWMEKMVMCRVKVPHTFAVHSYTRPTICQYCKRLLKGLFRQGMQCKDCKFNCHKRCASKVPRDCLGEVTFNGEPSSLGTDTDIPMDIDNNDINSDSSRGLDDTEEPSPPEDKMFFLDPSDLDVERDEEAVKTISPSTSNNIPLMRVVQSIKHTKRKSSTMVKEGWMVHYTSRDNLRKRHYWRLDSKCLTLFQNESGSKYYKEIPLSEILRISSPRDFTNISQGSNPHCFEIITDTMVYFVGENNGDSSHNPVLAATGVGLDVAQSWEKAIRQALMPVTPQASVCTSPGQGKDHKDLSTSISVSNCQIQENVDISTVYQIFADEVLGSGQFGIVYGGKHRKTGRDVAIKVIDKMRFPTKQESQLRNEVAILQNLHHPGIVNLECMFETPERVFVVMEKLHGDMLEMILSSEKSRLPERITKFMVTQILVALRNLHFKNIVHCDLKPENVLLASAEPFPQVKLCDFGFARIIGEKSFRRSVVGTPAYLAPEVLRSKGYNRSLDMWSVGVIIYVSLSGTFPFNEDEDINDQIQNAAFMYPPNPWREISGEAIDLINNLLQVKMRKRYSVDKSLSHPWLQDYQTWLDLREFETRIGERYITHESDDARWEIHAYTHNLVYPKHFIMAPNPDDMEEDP
inactive: [1] 0.035 | [2] 0 | [3] 0.206 | [5] -0.386

PHKG1 isoform 2 (UniProt Q16816)
inactive: [3] -0.375 | [4] -0.054 | [5] -0.493
